PubChem BioAssay (EPA / NIEHS)
Calls of active or inactive are those of the source. The calls were made as follows: active = hit-call score of the fitted dose curve at least 0.9, where 1 is the maximum; inactive = score below 0.9.

Assays:
[1] = read-out: Fatty acid synthase (Homo sapiens) (UniProt P49327); test: LTEA_HepaRG_FASN: Life Technologies and Expression Analysis (LTEA) Assay for Fatty Acid Synthase (FASN) using HepaRG (AID 2283448); details: mRNA level, 48 h; actives raise or lower the signal
Outline: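 HepaRG, 48 h exposure, 8-pt half-log series top 100 uM, 0.5% DMSO vehicle, duplicates. Readout: FASN transcript by Fluidigm qRT-PCR; housekeeping-normalized; bidirectional curve fit vs DMSO baseline.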

[2] = read-out: Cyclin D2 (CCND2), CCND2 (gene 894); test: LTEA_HepaRG_CCND2: Life Technologies and Expression Analysis (LTEA) Assay for Cyclin D2 (CCND2) using HepaRG (AID 2283449); details: mRNA level, 48 h; actives raise or lower the signal;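 also: CCND2 transcript measured by TaqMan qRT-PCR and normalised to three housekeeping genes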
Outline: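 HepaRG, 48 h dosing, 8-pt half-log curve from 100 uM, 0.5% DMSO; duplicate wells. Readout: CCND2 transcript by microfluidic qRT-PCR, housekeeping-normalised; bidirectional fit vs DMSO baseline.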

[3] = read-out: Cyclin Dependent Kinase Inhibitor 1A (CDKN1A), CDKN1A (gene 1026); test: LTEA_HepaRG_CDKN1A: Life Technologies and Expression Analysis (LTEA) Assay for Cyclin Dependent Kinase Inhibitor 1A (CDKN1A) using HepaRG (AID 2283450); details: mRNA level, 48 h; actives raise or lower the signal
Outline: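 Expression quantified by Fluidigm qRT-PCR with ACTB, GAPDH and POLR2A normalization, fitted bidirectionally against 0.5% DMSO. Cells: HepaRG, plated 48 h then treated 48 h in serum-free induction medium, top concentration 100 uM with half-log dilutions.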

[4] = read-out: Cyclin D1 (CCND1), CCND1 (gene 595); test: LTEA_HepaRG_CCND1: Life Technologies and Expression Analysis (LTEA) Assay for Cyclin D1 (CCND1) using HepaRG (AID 2283451); details: mRNA level, 48 h; actives raise or lower the signal
Outline: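 Expression of CCND1 was quantified by qRT-PCR on Fluidigm arrays using ACTB, GAPDH and POLR2A as reference genes. HepaRG cultures, plated 48 h beforehand, were dosed for 48 h at up to 100 uM (half-log, 8 points) in 0.5% DMSO.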

[5] = read-out: catalase (CAT), CAT (gene 847); test: LTEA_HepaRG_CAT: Life Technologies and Expression Analysis (LTEA) Assay for catalase (CAT) using HepaRG (AID 2283452); details: mRNA level, 48 h; actives raise or lower the signal
Outline: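 HepaRG cells in serum-free induction medium, 0.5% DMSO vehicle, exposed 48 h in duplicate over 8 half-log concentrations from 100 uM. CAT mRNA measured by qRT-PCR, normalized to ACTB, GAPDH, POLR2A; bidirectional fit versus DMSO.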

[6] = read-out: Cytochrome P450 (CYP1A1), CYP1A1 (gene 1543); test: LTEA_HepaRG_CYP1A1: Life Technologies and Expression Analysis (LTEA) Assay for Cytochrome P450 (CYP1A1) using HepaRG (AID 2283454); details: mRNA level, 48 h; actives raise or lower the signal
Outline: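 CYP1A1 transcript levels measured by Fluidigm qRT-PCR against three housekeeping genes, 48 h after chemical dosing of human HepaRG cells (highest concentration 100 uM, half-log steps, 0.5% DMSO vehicle). Gain or loss of signal fitted relative to DMSO.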

[7] = read-out: CFLAR gene, CFLAR (gene 8837); test: LTEA_HepaRG_CFLAR: Life Technologies and Expression Analysis (LTEA) Assay for CFLAR gene using HepaRG (AID 2283455); details: mRNA level, 48 h; actives raise or lower the signal
Outline: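 qRT-PCR read-out (Fluidigm/TaqMan) of CFLAR mRNA, normalized to three housekeeping genes, in differentiated human HepaRG cells after 48 h chemical exposure; 8-point half-log series from 100 uM in 0.5% DMSO; bidirectional curve fitting versus DMSO.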

[8] = read-out: Forkhead box O1 (FOXO1), FOXO1 (gene 2308); test: LTEA_HepaRG_FOXO1: Life Technologies and Expression Analysis (LTEA) Assay for Forkhead box O1 (FOXO1) using HepaRG (AID 2283456); details: mRNA level, 48 h; actives raise or lower the signal
Outline: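 HepaRG, 48 h exposure, 8-pt half-log series from 100 uM in 0.5% DMSO, duplicates; Fluidigm qRT-PCR mRNA, housekeeping-normalised; bidirectional fit vs DMSO baseline.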

[9] = read-out: growth arrest and DNA damage 45 (GADD45A), GADD45A (gene 1647); test: LTEA_HepaRG_GADD45A: Life Technologies and Expression Analysis (LTEA) Assay for growth arrest and DNA damage 45 (GADD45A) using HepaRG (AID 2283458); details: mRNA level, 48 h; actives raise or lower the signal
Outline: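 HepaRG, 48 h exposure, 8 conc. (top 100 uM, half-log steps), 0.5% DMSO vehicle, duplicates. Read-out: qRT-PCR mRNA level, housekeeping-normalized (ACTB/GAPDH/POLR2A). Curves fit bidirectionally vs DMSO baseline.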

[10] = read-out: Forkhead box O3 (FOXO3), FOXO3 (gene 2309); test: LTEA_HepaRG_FOXO3: Life Technologies and Expression Analysis (LTEA) Assay for Forkhead box O3 (FOXO3) using HepaRG (AID 2283459); details: mRNA level, 48 h; actives raise or lower the signal
Outline: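 qRT-PCR readout of FOXO3 transcript, normalized to three housekeeping genes (ACTB, GAPDH, POLR2A); gain or loss fitted against 0.5% DMSO vehicle. HepaRG cells, 48 h chemical exposure, 8-point half-log series, top 100 uM.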

[11] = read-out: ABC Transporter (ABCB1), ABCB1 (gene 5243); test: LTEA_HepaRG_ABCB1: Life Technologies and Expression Analysis (LTEA) Assay for ABC Transporter (ABCB1) using HepaRG (AID 2283460); details: mRNA level, 48 h; actives raise or lower the signal
Outline: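 HepaRG, 48 h exposure, 8-pt half-log series from 100 uM, 0.5% DMSO vehicle, duplicates. Readout: ABCB1 transcript by Fluidigm TaqMan qRT-PCR, housekeeping-normalized; bidirectional curve fit vs DMSO baseline.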

[12] = read-out: ABC Transporter (ABCC3), ABCC3 (gene 8714); test: LTEA_HepaRG_ABCC3: Life Technologies and Expression Analysis (LTEA) Assay for ABC Transporter (ABCC3) using HepaRG (AID 2283462); details: mRNA level, 48 h; actives raise or lower the signal
Outline: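 Transcript level by TaqMan qRT-PCR, normalised to three housekeeping genes, fitted in both directions relative to vehicle. Chemicals tested in duplicate at eight half-log concentrations up to 100 uM for 48 h on HepaRG cells (0.5% DMSO).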

[13] = read-out: ABC Transporter (ABCB11), ABCB11 (gene 8647); test: LTEA_HepaRG_ABCB11: Life Technologies and Expression Analysis (LTEA) Assay for ABC Transporter (ABCB11) using HepaRG (AID 2283463); details: mRNA level, 48 h; actives raise or lower the signal
Outline: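 HepaRG, 48 h exposure, 8-pt half-log CRC top 100 uM, 0.5% DMSO vehicle, duplicates. Readout: TaqMan qRT-PCR of ABCB11 mRNA, housekeeping-normalized (ACTB/GAPDH/POLR2A). Bidirectional fit vs DMSO baseline.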

[14] = read-out: ABC Transporter (ABCC2), ABCC2 (gene 1244); test: LTEA_HepaRG_ABCC2: Life Technologies and Expression Analysis (LTEA) Assay for ABC Transporter (ABCC2) using HepaRG (AID 2283464); details: mRNA level, 48 h; actives raise or lower the signal
Outline: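 Endpoint is ABCC2 transcript level from qRT-PCR, normalized to three housekeeping genes and fitted bidirectionally relative to DMSO. Human HepaRG cells received test chemical for 48 h at up to 100 uM (8 points, half-log steps, 0.5% DMSO), duplicate wells.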

[15] = read-out: Broad substrate specificity ATP-binding cassette transporter ABCG2 (Homo sapiens) (UniProt Q9UNQ0); test: LTEA_HepaRG_ABCG2: Life Technologies and Expression Analysis (LTEA) Assay for ABC Transporter (ABCG2) using HepaRG (AID 2283465); details: mRNA level, 48 h; actives raise or lower the signal
Outline: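 HepaRG, 48 h exposure, 8-pt half-log series from 100 uM, 0.5% DMSO vehicle, duplicates. Readout: ABCG2 transcript by qRT-PCR (Fluidigm array), housekeeping-normalized; bidirectional curve fit relative to DMSO baseline.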

[16] = read-out: ATP-citrate lyase (ACLY), ACLY (gene 47); test: LTEA_HepaRG_ACLY: Life Technologies and Expression Analysis (LTEA) Assay for ATP-citrate lyase (ACLY) using HepaRG (AID 2283466); details: mRNA level, 48 h; actives raise or lower the signal
Outline: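 qRT-PCR readout of ACLY transcript after 48 h chemical treatment of HepaRG cells; expression normalized to three housekeeping genes. Eight-point half-log series, highest 100 uM, 0.5% DMSO vehicle. Gain or loss fitted against DMSO baseline.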

[17] = read-out: Peroxisomal acyl-coenzyme A oxidase 1 (ACOX1) gene, ACOX1 (gene 51); test: LTEA_HepaRG_ACOX1: Life Technologies and Expression Analysis (LTEA) Assay for Peroxisomal acyl-coenzyme A oxidase 1 (ACOX1) gene using HepaRG (AID 2283467); details: mRNA level, 48 h; actives raise or lower the signal
Outline: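 HepaRG, 48 h chemical exposure, 8-pt half-log series from 100 uM top, 0.5% DMSO vehicle, duplicates. Readout: ACOX1 mRNA by Fluidigm qRT-PCR, housekeeping-normalized; bidirectional fit vs DMSO baseline.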

[18] = read-out: flavin-containing dimethylaniline monooxygenases 3 (FMO3), FMO3 (gene 2328); test: LTEA_HepaRG_FMO3: Life Technologies and Expression Analysis (LTEA) Assay for flavin-containing dimethylaniline monooxygenases 3 (FMO3) using HepaRG (AID 2283453); details: mRNA level, 48 h; actives raise or lower the signal
Outline: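 Eight-point concentration-response in serum-free HepaRG cultures (top 100 uM, 0.5% DMSO, 48 h). Read-out: FMO3 mRNA level normalized to three endogenous control genes, fitted bidirectionally versus vehicle.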

[19] = CEETOX_H295R_TESTO: CeeTox H295R High-throughput Steroidogenesis Assay for Testosterone (TESTO) (AID 2283457); details: actives raise or lower the signal
Outline: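 Testosterone secreted into the medium over 48 h by H295R cells (maximum passage 10) was quantified by LC-MS/MS after MTBE extraction. Fitted in both directions against DMSO, with concentrations diluted until MTT viability was ≥70%.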

[20] = read-out: growth arrest and DNA damage 45 (GADD45B), GADD45B (gene 4616); test: LTEA_HepaRG_GADD45B: Life Technologies and Expression Analysis (LTEA) Assay for growth arrest and DNA damage 45 (GADD45B) using HepaRG (AID 2283461); details: mRNA level, 48 h; actives raise or lower the signal
Outline: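 Transcript level quantified by Fluidigm TaqMan qRT-PCR with three housekeeping genes for normalization, analyzed for up- or down-regulation against 0.5% DMSO. HepaRG cultures dosed 48 h at eight half-log concentrations up to 100 uM, duplicates.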

Chain of Fatty acid synthase (Homo sapiens) (P49327 whole entry, looked up): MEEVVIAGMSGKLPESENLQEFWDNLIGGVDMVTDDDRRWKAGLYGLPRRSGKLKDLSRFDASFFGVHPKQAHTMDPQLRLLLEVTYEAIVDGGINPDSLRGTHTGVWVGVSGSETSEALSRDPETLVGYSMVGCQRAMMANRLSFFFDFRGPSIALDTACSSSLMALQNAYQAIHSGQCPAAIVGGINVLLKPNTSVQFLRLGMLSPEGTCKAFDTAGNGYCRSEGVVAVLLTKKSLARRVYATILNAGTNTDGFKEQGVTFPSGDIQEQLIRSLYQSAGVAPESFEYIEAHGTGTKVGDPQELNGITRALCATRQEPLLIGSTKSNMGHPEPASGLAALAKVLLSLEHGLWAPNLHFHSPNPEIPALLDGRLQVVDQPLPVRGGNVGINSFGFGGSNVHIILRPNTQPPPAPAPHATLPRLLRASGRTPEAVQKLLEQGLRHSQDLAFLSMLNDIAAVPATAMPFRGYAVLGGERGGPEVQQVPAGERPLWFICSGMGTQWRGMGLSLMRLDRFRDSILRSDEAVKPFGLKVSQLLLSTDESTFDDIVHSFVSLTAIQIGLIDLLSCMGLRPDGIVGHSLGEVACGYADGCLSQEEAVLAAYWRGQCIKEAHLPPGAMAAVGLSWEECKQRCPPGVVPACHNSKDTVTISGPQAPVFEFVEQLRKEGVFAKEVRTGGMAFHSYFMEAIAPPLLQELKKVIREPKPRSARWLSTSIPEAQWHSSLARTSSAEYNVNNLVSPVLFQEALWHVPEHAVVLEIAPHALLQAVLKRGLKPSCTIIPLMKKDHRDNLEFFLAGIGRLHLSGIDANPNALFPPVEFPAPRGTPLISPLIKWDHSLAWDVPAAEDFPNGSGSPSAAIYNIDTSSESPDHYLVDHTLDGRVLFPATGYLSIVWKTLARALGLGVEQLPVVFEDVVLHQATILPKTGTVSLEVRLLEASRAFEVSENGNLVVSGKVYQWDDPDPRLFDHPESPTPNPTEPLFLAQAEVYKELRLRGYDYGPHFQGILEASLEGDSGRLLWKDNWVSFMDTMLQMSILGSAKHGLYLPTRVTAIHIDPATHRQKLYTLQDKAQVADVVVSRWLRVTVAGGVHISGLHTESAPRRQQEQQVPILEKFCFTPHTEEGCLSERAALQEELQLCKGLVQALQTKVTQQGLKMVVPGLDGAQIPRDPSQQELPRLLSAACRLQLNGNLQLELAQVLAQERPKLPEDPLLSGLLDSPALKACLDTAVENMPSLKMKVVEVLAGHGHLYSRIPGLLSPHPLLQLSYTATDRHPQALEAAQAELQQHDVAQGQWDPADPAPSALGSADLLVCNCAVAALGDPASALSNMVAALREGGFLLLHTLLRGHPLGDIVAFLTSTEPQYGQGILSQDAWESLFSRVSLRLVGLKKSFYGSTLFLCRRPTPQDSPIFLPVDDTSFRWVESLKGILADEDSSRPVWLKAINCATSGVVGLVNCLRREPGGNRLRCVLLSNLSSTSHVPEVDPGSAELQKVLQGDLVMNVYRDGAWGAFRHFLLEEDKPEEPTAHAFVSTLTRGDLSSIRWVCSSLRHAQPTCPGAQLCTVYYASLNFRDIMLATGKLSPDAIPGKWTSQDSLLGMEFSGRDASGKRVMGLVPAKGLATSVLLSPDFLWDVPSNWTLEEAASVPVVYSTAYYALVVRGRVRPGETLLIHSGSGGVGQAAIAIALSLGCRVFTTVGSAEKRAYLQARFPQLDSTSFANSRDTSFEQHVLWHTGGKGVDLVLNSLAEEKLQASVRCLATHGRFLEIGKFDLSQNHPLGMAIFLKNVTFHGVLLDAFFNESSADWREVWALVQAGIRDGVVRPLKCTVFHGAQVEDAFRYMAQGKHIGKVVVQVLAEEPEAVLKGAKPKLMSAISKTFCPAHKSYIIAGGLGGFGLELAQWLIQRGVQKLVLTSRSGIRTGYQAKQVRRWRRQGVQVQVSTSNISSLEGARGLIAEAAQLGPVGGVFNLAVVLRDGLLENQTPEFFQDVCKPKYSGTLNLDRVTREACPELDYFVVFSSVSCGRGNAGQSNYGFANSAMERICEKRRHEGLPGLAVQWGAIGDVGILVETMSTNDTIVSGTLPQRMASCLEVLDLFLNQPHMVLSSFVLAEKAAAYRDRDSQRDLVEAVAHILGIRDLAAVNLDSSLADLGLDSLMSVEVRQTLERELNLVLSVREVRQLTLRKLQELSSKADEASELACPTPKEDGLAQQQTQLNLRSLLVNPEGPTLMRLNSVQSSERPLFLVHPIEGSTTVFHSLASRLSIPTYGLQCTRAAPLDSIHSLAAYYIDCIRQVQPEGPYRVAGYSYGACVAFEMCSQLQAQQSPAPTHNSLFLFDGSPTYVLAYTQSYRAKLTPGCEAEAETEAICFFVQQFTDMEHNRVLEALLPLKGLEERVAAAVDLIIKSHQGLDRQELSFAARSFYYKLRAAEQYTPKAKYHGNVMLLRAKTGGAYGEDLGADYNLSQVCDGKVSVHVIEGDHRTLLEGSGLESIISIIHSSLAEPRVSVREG
Chain of Broad substrate specificity ATP-binding cassette transporter ABCG2 (Homo sapiens) (Q9UNQ0 whole entry, looked up): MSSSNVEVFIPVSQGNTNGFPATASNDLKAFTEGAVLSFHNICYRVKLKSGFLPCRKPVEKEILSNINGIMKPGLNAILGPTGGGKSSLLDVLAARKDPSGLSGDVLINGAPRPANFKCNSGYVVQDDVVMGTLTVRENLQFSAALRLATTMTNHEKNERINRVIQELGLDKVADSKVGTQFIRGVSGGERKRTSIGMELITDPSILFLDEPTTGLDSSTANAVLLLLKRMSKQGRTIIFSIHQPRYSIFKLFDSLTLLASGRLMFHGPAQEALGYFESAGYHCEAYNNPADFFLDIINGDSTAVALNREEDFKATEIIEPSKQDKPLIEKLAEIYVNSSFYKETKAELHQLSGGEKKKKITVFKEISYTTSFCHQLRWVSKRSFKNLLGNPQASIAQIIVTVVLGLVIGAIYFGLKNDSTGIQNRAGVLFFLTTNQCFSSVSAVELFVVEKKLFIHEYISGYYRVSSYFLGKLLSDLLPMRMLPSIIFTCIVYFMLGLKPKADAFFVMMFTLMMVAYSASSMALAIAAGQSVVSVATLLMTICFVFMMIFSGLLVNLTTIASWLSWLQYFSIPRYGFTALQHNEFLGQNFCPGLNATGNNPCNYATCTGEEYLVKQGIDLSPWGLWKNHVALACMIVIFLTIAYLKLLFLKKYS

SMILES: CCCCCCCC(=O)O
- outcome [1]: inactive
- outcome [2]: inactive
- outcome [3]: inactive
- outcome [4]: inactive
- outcome [5]: inactive
- outcome [6]: inactive
- outcome [7]: inactive
- outcome [8]: inactive
- outcome [9]: inactive
- outcome [10]: inactive
- AC50 [11]: 12.4 µM (active)
- outcome [12]: inactive
- outcome [13]: inactive
- outcome [14]: inactive
- outcome [15]: inactive
- AC50 [16]: 12.4 µM (active)
- AC50 [17]: 12.5 µM (active)

SMILES: CCOC(=O)CC(O)(CC(=O)OCC)C(=O)OCC
- outcome [1]: inactive
- outcome [2]: inactive
- outcome [3]: inactive
- outcome [4]: inactive
- outcome [5]: inactive
- outcome [6]: inactive
- outcome [7]: inactive
- outcome [8]: inactive
- outcome [9]: inactive
- outcome [10]: inactive
- outcome [11]: inactive
- outcome [12]: inactive
- outcome [13]: inactive
- outcome [14]: inactive
- outcome [16]: inactive
- outcome [17]: inactive

SMILES: O=C(O)c1ccccc1C(c1ccc(O)cc1)c1ccc(O)cc1
- outcome [1]: inactive
- outcome [3]: inactive
- outcome [4]: inactive
- outcome [5]: inactive
- outcome [18]: inactive
- outcome [6]: inactive
- outcome [7]: inactive
- outcome [8]: inactive
- outcome [19]: inactive
- outcome [9]: inactive
- outcome [10]: inactive
- outcome [11]: inactive
- outcome [20]: inactive
- outcome [12]: inactive
- outcome [13]: inactive
- outcome [14]: inactive
- outcome [15]: inactive
- outcome [16]: inactive
- outcome [17]: inactive
